From PubChem BioAssay AID1479144 (National Center for Advancing Translational Sciences (NCATS), 2020)
Results filed as inconclusive are left out. Unmarked numbers belong to inactive results. Calls of active or inactive are those of the source. The call rests on the fitted dose curve.

experiment: Confirmatory qHTS for Vero E6 cytotoxicity: counterscreen for inhibitors of SARS-S pseudo-typed particle cell entry; details: cell viability; series mostly up to 57.1 µM; activity change, negative = cytotoxicity: at the top concentration

Row | Structure (SMILES) | activity change, negative = cytotoxicity [%] | Potency
1 | CC(C)(C)C(=O)OCOP(=O)(COCCn1cnc2c(N)ncnc21)OCOC(=O)C(C)(C)C | -6.28 | –
2 | CCc1c2c(nc3ccc(OC(=O)N4CCC(N5CCCCC5)CC4)cc13)-c1cc3c(c(=O)n1C2)COC(=O)[C@]3(O)CC | 0 | –
3 | COc1cccc2c1C(=O)c1c(O)c3c(c(O)c1C2=O)C[C@@](O)(C(C)=O)C[C@@H]3O[C@H]1C[C@H](N)[C@H](O)[C@H](C)O1 | – | 13.6 µM (active)
4 | COC(=O)C1=C(C)NC(C)=C(C(=O)OCC(C)C)C1c1ccccc1[N+](=O)[O-] (stereo not drawn) | – | 27.1 µM (active)
5 | CN1CC[C@H](CN2c3ccccc3Sc3ccccc32)C1 | -9.59 | –
6 | CCN(CC)Cc1cc(Nc2ccnc3cc(Cl)ccc23)ccc1O | -2.14 | –
7 | CN(C)CCC=C1c2ccccc2C(C)(C)c2ccccc21 | 0 | –
8 | CC(C)OC(=O)OCOP(=O)(CO[C@H](C)Cn1cnc2c(N)ncnc21)OCOC(=O)OC(C)C | -16.5 | –
9 | CC(=O)Oc1ccccc1C(=O)Nc1ncc([N+](=O)[O-])s1 | – | 9.61 µM (active)
10 | CC(CN(C)C)CN1c2ccccc2CCc2ccccc21 (stereo not drawn) | -18.4 | –
11 | OCCN1CCN(CC/C=C2/c3ccccc3Sc3ccc(C(F)(F)F)cc32)CC1 | -23.7 | –
12 | CCCCCCOC(=O)NC(=N)c1ccc(NCc2nc3cc(C(=O)N(CCC(=O)OCC)c4ccccn4)ccc3n2C)cc1 | 0 | –
13 | Oc1c(Cl)cc(Cl)c(Cl)c1Cc1c(O)c(Cl)cc(Cl)c1Cl | – | 4.82 µM (active)
14 | CCC(C)(C)C(=O)O[C@H]1C[C@@H](C)C=C2C=C[C@H](C)[C@H](CC[C@@H]3C[C@@H](O)CC(=O)O3)[C@H]21 | – | 5.41 µM (active)
15 | Cc1cn([C@H]2C[C@H](N=[N+]=[N-])[C@@H](CO)O2)c(=O)[nH]c1=O | -4.49 | –
16 | CN1CCC[C@@H]1CCO[C@](C)(c1ccccc1)c1ccc(Cl)cc1 | -11.2 | –
17 | Cc1cc(-n2c(=O)[nH]c(=O)n(C)c2=O)ccc1Oc1ccc(S(=O)(=O)C(F)(F)F)cc1 | -23.2 | –
18 | CCn1cc(C(=O)O)c(=O)c2cc(F)c(N3CCNC(C)C3)c(F)c21 (stereo not drawn) | -17.7 | –
